This is one part of the list. Records with an inconclusive call do not appear. The source made the active and inactive calls. Calls come from the whole dose curve; as a rule, active = well fitted inhibition curve with a large enough effect; inconclusive = small, poorly fitted or top-dose-only effect; inactive = no such curve, though single readings can be large or run the other way.
Each compound was assayed against Lysine-specific demethylase 4E (Homo sapiens) (UniProt B2RXH2) (assay: Confirmation qHTS Assay for Inhibitors of Human Jumonji Domain Containing 2E (JMJD2E)). Details: Recombinant JMJD2E, FDH-coupled NADH fluorescence (FDH is formaldehyde dehydrogenase).
Sequence of Lysine-specific demethylase 4E (Homo sapiens) (B2RXH2 1-337 limits assumed): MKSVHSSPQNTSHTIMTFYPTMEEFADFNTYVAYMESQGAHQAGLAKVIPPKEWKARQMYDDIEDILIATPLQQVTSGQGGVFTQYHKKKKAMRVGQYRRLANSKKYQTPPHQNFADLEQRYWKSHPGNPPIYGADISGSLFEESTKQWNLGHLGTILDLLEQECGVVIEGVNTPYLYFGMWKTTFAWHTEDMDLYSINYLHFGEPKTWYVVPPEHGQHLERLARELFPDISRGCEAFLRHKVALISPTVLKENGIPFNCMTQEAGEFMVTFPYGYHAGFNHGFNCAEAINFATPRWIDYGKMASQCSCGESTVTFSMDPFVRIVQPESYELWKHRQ
Description: The fine interplay among methylation states of several lysine residues on the tails of histone proteins is a major determinant of the transcriptional state of the associated DNA coding regions and is commonly referred to as the histone code. Histone lysine demethylases catalyze the removal of methyl groups from methylated lysine sidechains on histones H3 and H4, thus antagonizing the reactions catalyzed by histone lysine methyltransferases. […] In search for novel inhibitors of JMJD2E demethylase, a member of the largest set of histone demethylases belonging to the Fe(II) and 2-oxoglutarate oxygenase (2OG) superfamily, we performed a quantitative high-throughput screen (Inglese 2006) by using an assay which utilizes a trimethylated peptide substrate corresponding to a fragment of histone H3 (sequence ARKme3STGGK) with detection of the formaldehyde co-product in real time by a formaldehyde dehydrogenase (FDH) coupled reaction. FDH catalyzes oxidation of formaldehyde to formic acid with the concomitant reduction of the non-fluorescent beta-nicotinamide adenine dinucleotide hydrate (NAD+) cofactor to the fluorescent NADH co-product. References: Inglese, J., Auld, D., Jadhav, A., Johnson, R., Simeonov, A., Yasgar, A., Zheng, W. and Austin, C. Proc Natl Acad Sci USA 2006, 103, 11473-11478. N. R. Rose, S. S. Ng, J. Mecinovic, B. M. Lienard, S. H. Bello, Z. Sun, M. A. McDonough, U. Oppermann and C. J. Schofield, J Med Chem, 2008, 51, 7053-7056. Sakurai, M., Rose, N., Schultz, L., Quinn, A., Jadhav, A., Ng, S., Oppermann, U., Schofield, C.J. and Simeonov, A. Mol BioSystems 2009, in press. S. Michael, D. Auld, C. Klumpp, A. Jadhav, W. Zheng, N. Thorne, C. Austin, J. Inglese and A. Simeonov, Assay Drug Dev Technol, 2008, 6, 637-657. Assay Provider: Structural Genomics Consortium [SGC] Screening Center PI: Austin, C.P. Screening Center: NIH Chemical Genomics Center [NCGC]
Reagents and Controls: Ferrous ammonium sulfate, (+)-sodium L-ascorbate, beta-nicotinamide adenine dinucleotide hydrate (NAD+), Tween-20, formaldehyde dehydrogenase from P. putida (FDH), and disodium 2-oxoglutarate were from Sigma (St. Louis, MO). Black solid-bottom 384-well or 1,536-well assay plates were from Greiner Bio-One (Monroe, NC). Enzyme was supplied by Prof. Udo Oppermann, SGC-Oxford. […] The trimethylated histone peptide substrate ARK(me3)STGGK was synthesized and HPLC-purified by the Tufts University Core Facility (Boston, MA). Substrate solution (Sakurai 2009) contained 50 uM ARK(me3)STGGK, 0.00025 U/uL FDH, 50 uM 2-oxoglutarate, 250 uM NAD+, 1 mM ascorbate, and 10 uM ferrous ammonium sulfate. Controls and plate map: Buffer (150 mM HEPES pH 7.5 containing 0.01% Tween-20) in columns 3 and 4 as negative control (no enzyme) and 100 nM JMJD2E final concentration in columns 1,2, and 5-48. Assay Steps: Enzyme and buffer solutions (3 uL) were dispensed into a 1,536-well Greiner black solid-bottom assay plate. The library compounds (23 nL) were transferred using a Kalypsys pintool equipped with 1,536-pin array. The plate was incubated at room temperature (15 min), and then a 1 uL aliquot of substrate solution was added to initiate the reaction. The plate was transferred to ViewLux imager where an initial reading using standard UV optics (Ex 340 nm, Em 450 nm) was obtained. The plate was then removed from the reader, incubated for 30 minutes at room temperature, and returned to the reader for a second fluorescence reading. A fully automated robotic screening system (Kalypsys Inc, San diego, CA) was used to perform the above steps as described previously (Michael 2008). Compound plates containing DMSO as a vehicle-only control were included at regular interval throughout the screen to monitor any systematic trend in the assay signal associated with reagent dispenser variation or decreases in enzyme specific activity. For activity calculations, percent values were computed as the difference in fluorescence intensity between last and first time points. […]

Potency, active:
Oc1ccc(/C=C/c2c(F)cccc2F)c2cccnc12 9.13 µM
Oc1c(CN2CCCC2)cc(COCc2ccccc2)c2cccnc12 5.01 µM
Oc1cccc2cc(-c3ccncc3)cnc12 18.2 µM
Nc1ccc(Nc2cc(O)c3ncccc3c2)cc1 28.2 µM
O=C1CC(Sc2ncn[nH]2)C(=O)N1c1ccccc1 (stereo unspecified) 7.08 µM
Cc1ccc(N2C(=O)CC(Sc3ncn[nH]3)C2=O)cc1 (stereo unspecified) 5.01 µM

From PubChem BioAssay AID2677 (National Center for Advancing Translational Sciences (NCATS), 2010)
